Test results reported in PubChem BioAssay AID624405 (Broad Institute, 2012).
Out of some 1,900 compounds screened, about 250 (13%) were called active. Not shown: some 4% with an inconclusive outcome.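 How the source made its calls: active means fitted curve reaches 40% rescue activity at or below the top valid dose, in every test run; inconclusive means test runs disagree, some active and some inactive; inactive means every run misses the threshold or moves the wrong way.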 Not all results are given here. Entries with a potency or affinity are not part of this list.

Assay: rescue of simvastatin-induced ATP loss – cell-based, C2C12 myotubes, ATP luminescence, cherry pick, dose response (AID 624405);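 further: myotubes are challenged with simvastatin at 10 µM to lower ATP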
Settings: 48 h, scaled: DMSO wells 0, geranylgeraniol wells 100; series mostly up to 19.5 µM; rescue activity (ATP increase): at the top concentration

SMILES	rescue activity (ATP increase)
Cc1ccc(-c2nc(CS(=O)CC(=O)NC3CCCCC3)c(C)o2)cc1 (stereo not drawn)	8.86% (inactive)
C[C@@H]1CN([C@H](C)CO)C(=O)Cc2cc(NS(=O)(=O)c3ccc(F)cc3)ccc2O[C@H]1CN(C)Cc1ccc2c(c1)OCO2	4.84% [at 10 µM] (inactive)
C[C@@H]1CN([C@@H](C)CO)C(=O)Cc2cc(NS(=O)(=O)c3ccc(Cl)cc3)ccc2O[C@H]1CN(C)Cc1ccc2c(c1)OCO2	26.1% (inactive)
C[C@@H]1CN([C@H](C)CO)C(=O)c2cc(NC(=O)CCC(F)(F)F)ccc2O[C@@H](C)CCCCO[C@@H]1CN(C)Cc1ccc(C(F)(F)F)cc1	17.6% (inactive)
COc1ccc(OC)c(C(c2nnnn2Cc2ccccc2)N2CCN(C3CCCCC3)CC2)c1 (stereo not drawn)	-18.9% (inactive)
COc1ccc(Cn2nnnc2C(c2ccccc2OC)N2CCC(C(N)=O)CC2)cc1 (stereo not drawn)	1.27% (inactive)
Cc1cnc(-c2nnc(N(C)C(=O)c3cccnc3)s2)cn1	8.39% (inactive)
C[C@@H]1CN([C@H](C)CO)C(=O)c2cccc(NS(=O)(=O)c3cccs3)c2O[C@@H]1CN(C)S(=O)(=O)c1ccccc1	35.5% [at 21 µM] (inactive)
COc1cccc(NC(=O)c2cccc(OC)c2OC)c1	24.9% (inactive)
CN1C(=O)c2cc(NC(=O)Cc3cccs3)ccc2OC[C@H]2O[C@@H](CC(=O)NCc3ccc(-c4ccccc4)cc3)CC[C@H]21	-23% (inactive)
CCOC(=O)N1CCN(C(=O)CSCC(=O)Nc2nc(-c3ccc4c(c3)OCO4)cs2)CC1	33% (inactive)
O=C(CSc1ccc2c(c1)OCCO2)Nc1ccc(Br)cc1	38.9% (inactive)
CC(Oc1ccc(Cl)cc1Cl)C(=O)N(Cc1ccco1)C1CCS(=O)(=O)C1 (stereo not drawn)	17.9% (inactive)
O=C(C[C@H]1CC[C@H]2[C@@H](COC[C@@H](O)CN2C(=O)c2cc(Cl)cc(Cl)c2)O1)N1CCc2ccccc2C1	34.1% (inactive)
CS(=O)(=O)N(CCc1ccccc1)CC(=O)N1CCc2ccccc2C1	-5.43% (inactive)
Cc1cc(C)c2cc(CN(Cc3ccco3)C(=O)NCc3ccccc3)c(=O)[nH]c2c1	-0.102% (inactive)
COc1ccc(NC(=O)Cn2ccc(C(F)(F)F)n2)cc1S(=O)(=O)N1CCOCC1	16.8% (inactive)
C[C@@H]1CCCCO[C@H](CN(C)S(=O)(=O)c2ccc(Cl)cc2)[C@@H](C)CN([C@H](C)CO)C(=O)c2cc(NS(C)(=O)=O)ccc2O1	2.07% (inactive)
CCOC(=O)c1c(C)oc2ccc(OCC(=O)C(C)(C)C)cc12	-29.5% (inactive)
CC(=O)c1cccc(NC(=O)N2CCCC2C(=O)Nc2cc(C)ccc2C)c1 (stereo not drawn)	-10.1% (inactive)
COc1ccc(C)cc1NC(=O)C1CCCN1C(=O)OCc1ccccc1 (stereo not drawn)	3.12% (inactive)
O=C(Nc1ccccc1Cl)N1C[C@H]2[C@@H](c3ccccc31)[C@H](CO)N2Cc1ccccc1	5.61% [at 21 µM] (inactive)
C[C@H]1CN([C@@H](C)CO)C(=O)Cc2cc(NC(=O)Nc3ccc(C(F)(F)F)cc3)ccc2O[C@H]1CN(C)Cc1ccc(Oc2ccccc2)cc1	-10.2% [at 21 µM] (inactive)
C[C@@H]1CCCCO[C@@H](CN(C)Cc2ccc(Cl)c(Cl)c2)[C@@H](C)CN([C@@H](C)CO)C(=O)c2cc(NC(=O)NC3CCCCC3)ccc2O1	4.06% (inactive)
Cc1sc2nc(CN(C(=O)c3cccs3)C3CCCC3)[nH]c(=O)c2c1C	14.6% (inactive)
C[C@@H]1CN([C@@H](C)CO)C(=O)Cc2cc(NC(=O)Cc3cn(C)c4ccccc34)ccc2O[C@H]1CN(C)Cc1ccc(Cl)c(Cl)c1	6.39% [at 21 µM] (inactive)
Cc1ccc(CSc2nnc3nc(C)cc(C)n23)cc1	-2.42% (inactive)

SMILES	rescue activity (ATP increase)
O=C(CSc1ncn(-c2ccccc2)n1)Nc1ccc2c(c1)OCCO2	9.96% (inactive)
CCOC(=O)Nc1c(C(=O)OC)[nH]c2cc(OC)ccc12	-14.6% (inactive)
CC(C)CCNc1ncnc2c1cnn2Cc1ccccc1Cl	-4.83% (inactive)
Cc1ccccc1S(=O)(=O)N(C)C[C@H]1OCc2ccccc2-c2c(n(C)c3ccccc23)C(=O)N([C@H](C)CO)C[C@H]1C	19.1% (inactive)
Cc1cccc(S(=O)(=O)N(C)C[C@H]2OCc3ccccc3-c3c(n(C)c4ccccc34)C(=O)N([C@@H](C)CO)C[C@H]2C)c1	17.8% (inactive)
C[C@H](CO)N1C[C@H](C)[C@@H](CN(C)S(=O)(=O)c2ccccc2)OCCCC[C@H](C)Oc2ccc(N(C)C)cc2C1=O	-3.9% (inactive)
C[C@@H]1CN([C@@H](C)CO)C(=O)c2cc(NC(=O)NC3CCCCC3)ccc2O[C@@H](C)CCCCO[C@H]1CN(C)C(=O)c1ccccc1	8.25% [at 21 µM] (inactive)
COc1ccc(CN2[C@H](CO)[C@@H]3c4ccccc4N(C(=O)C4CC4)C[C@@H]32)cc1	0.017% (inactive)
Cc1ccc(OCCCn2c(CO)nc3ccccc32)cc1	28.8% (inactive)
C=C(C)Cn1c(CCCNC(=O)C(C)(C)C)nc2ccccc21	0.573% (inactive)
CCCCn1c(=O)c(-c2ccccc2)c(O)c2ccccc21	22.6% (inactive)
CCC(=O)NCCc1nc2ccccc2n1Cc1ccccc1	0.181% (inactive)
CCCCCCN1Cc2ccccc2C1	31.9% (inactive)
CCc1nc2ccccc2n(CCOCCOCCn2c(=O)c(CC)nc3ccccc32)c1=O	-42.8% (inactive)
CCN1CCCC1CNC(=O)c1c(O)c2c([nH]c1=O)CCCC2 (stereo not drawn)	-17.6% (inactive)
COCC(C)NS(=O)(=O)c1ccc(C)cc1 (stereo not drawn)	-10.5% (inactive)
C[C@H]1CN([C@@H](C)CO)C(=O)Cc2cc(NC(=O)c3ccncc3)ccc2O[C@@H]1CN(C)C(=O)Nc1cccc2ccccc12	2.64% [at 21 µM] (inactive)
C[C@H](CO)N1C[C@H](C)[C@@H](CN(C)S(=O)(=O)c2ccc(Cl)cc2)OCCCC[C@H](C)Oc2ccc(NS(C)(=O)=O)cc2C1=O	-2.17% (inactive)
C[C@H](CO)N1C[C@H](C)[C@@H](CN(C)Cc2ccc(Cl)c(Cl)c2)Oc2ccc(NC(=O)Cc3ccccc3)cc2CC1=O	31.3% (inactive)
C[C@H]1CN([C@@H](C)CO)C(=O)c2cc(C3=CCCCC3)cnc2O[C@H]1CN(C)C(=O)c1ccccn1	-12.9% (inactive)
Cc1cc(NC(=O)c2ccc(N3C(=O)CCC3=O)cc2)no1	20.2% (inactive)
COc1ccc(Cl)cc1C(=O)n1nc(C)cc1C	0.34% (inactive)
COc1cc(C)ccc1OCCCOc1cc(C)ccc1Cl	12.3% (inactive)
C[C@@H]1CN([C@@H](C)CO)C(=O)Cc2cc(NC(=O)CCC(F)(F)F)ccc2O[C@H]1CN(C)Cc1ccc(Oc2ccccc2)cc1	34.1% (inactive)
Cc1ccc(-c2nc3ccccc3[nH]2)cc1NC(=O)c1ccco1	-123% (inactive)
CCc1c(C)sc(NC(=O)c2ccco2)c1C(=O)N1CCCCC1	11.7% (inactive)
